According to the supplement of paper PMC6555819:

Tests used:
Test in all cases: PBM binding z-score (relative to random genomic background probes); higher = stronger binding; sequences stand for … in GC…GCGATTGACAGCGTAGAATGAAGG
[1] = test system: RARb homodimer (NR concentration 270 nM)
Procedure, shortened: (§1)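 Custom Agilent 4×180K protein-binding microarrays carried double-stranded probes. Their 34-nt variable regions held direct-repeat seeds, single-nucleotide variants, half-site ablations and random human genomic background sequences. Arrays were incubated 1 h with ligand-free nuclear receptor dimers in PBS pH 7.4, 2% milk, 0.02% Triton X-100, 1 mM DTT, 0.2 mg/mL BSA and 0.4 mg/ml salmon testes DNA. Antibodies against each partner (one per run) detected binding, and scanned fluorescence was regression-normalized. Binding z-scores use random background probes as reference.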

[2] = test system: RARg:RXRa (NR concentration 270 nM, RXRa partner concentration 90 nM)
Procedure, shortened: as §1

[3] = test system: RARg homodimer (NR concentration 270 nM)
Procedure, shortened: as §1

[4] = test system: RXRa DBDmut IVT, anti-RXR (DBD mutation: RXRa K156A/R161A, NR concentration 90 nM)
Procedure, shortened: as §1

[5] = test system: RXRa homodimer (NR concentration 180 nM)
Procedure, shortened: as §1

[6] = test system: THRa:RXRa (NR concentration 90 nM, RXRa partner concentration 90 nM)
Procedure, shortened: as §1

[7] = test system: THRa homodimer (NR concentration 90 nM)
Procedure, shortened: as §1

[8] = test system: VDR homodimer (NR concentration 270 nM)
Procedure, shortened: as §1

Sequence | PBM binding z-score [1] | PBM binding z-score [2] | PBM binding z-score [3] | PBM binding z-score [4] | PBM binding z-score [5] | PBM binding z-score [6] | PBM binding z-score [7] | PBM binding z-score [8]
ATATGTAGGTTACATCCGGGTCCTTCAGGCTATG | 0.958 | 0.862 | 0.764 | 0.474 | 1.07 | 1.51 | 0.753 | 0.68
TCTATTAGTTGATGAGGGCAACCGAAACAGCGGA | 1.27 | 0.771 | 0.907 | 1.31 | 1.06 | 1.68 | 0.938 | 1.35
ATATGTAGGTTAAGGGCCATTCAGGTTGGTTCGC | 1.36 | 0.896 | 1.04 | 0.622 | 1.21 | 1.17 | 0.32 | 1.15
AGAACGAGGGCAATGGGTTGATAGCACGGGTGGC | 1.6 | 1.47 | 1.68 | 1.84 | 1.09 | 1.12 | 0.645 | 4.19
GATACAGGGTCAGCTAGAGGCCAGAGGATGGAAA | 3.55 | 6.91 | 4.81 | 1.22 | 4.69 | 2.93 | 0.198 | 0.847
TCTTGTAGATCAGCAGGGTAAGAAAGCTGGCCAA | -0.187 | -0.327 | -0.5 | 0.581 | -0.0542 | -0.165 | -0.567 | -0.255
CGGCAAAGTTCAAGGTAACGTAACAGAAAGCAGC | 3.52 | 5.32 | 6.01 | 4.49 | 4.62 | 2.79 | 0.581 | 2.71
CCGAGTAGGTTATGGGACATTCAGGCAACGGTGA | 0.969 | 0.533 | 0.86 | 0.181 | 0.607 | 0.565 | 0.413 | 0.326
AATACAGGGTCATCGTAGGCCAAAGTACGCACAG | 3.71 | 5.86 | 5.3 | 3.63 | 6.87 | 4.53 | 1.34 | 3.98
ATCTCTAGGTAAAGATAGTTGAGTGAATGCAAAT | -0.216 | 0.504 | 0.43 | 0.115 | 0.0675 | 0.495 | 0.0736 | 0.275
GCTGCTAGGTCATCTGATGGTCAGCTAAAGCTCG | 3.52 | 5.15 | 4.96 | 2 | 2.79 | 2.97 | 0.735 | 0.443
CGTCCAAGGTAAAAGGTCAGTGAAGAGATGACGG | 4.88 | 4.86 | 5.11 | 0.584 | 5.53 | 3.28 | 0.539 | 0.435
TCATATAGGTACAAGGTGAAAGTCGGTGTGGTAA | 1.38 | 0.762 | 0.453 | 2.04 | 1.33 | 1.91 | 1.51 | 0.703
CGTCCAAGGTCAAAGGTCAGTGATGAGATGACGG | 5.76 | 8.67 | 7.8 | 3.72 | 10.1 | 4.87 | 3.03 | 4.03
TGTCAAAGTTCCAAGGTAACGTAAGTATCCACAC | 0.222 | 0.298 | 0.719 | -0.251 | 0.443 | 1.72 | 1.09 | -0.0741
TCTTGTAGATCAATTGAGGTTAAGAAAGTGCGCT | 0.953 | 0.568 | 0.0458 | 1.05 | 0.886 | 3.84 | 0.878 | 0.579
GCTAGCAGGCCATTTGGGTCCCTCAATGACGGGC | -0.901 | -0.417 | -0.379 | -0.721 | -0.4 | 0.249 | -1.01 | -0.499
CCTACTGGGACATTCAGAGGTCATTGATCATATG | 4.09 | 3.72 | 3.06 | 1.77 | 4.05 | 3.38 | 1.9 | 4.08
CGTCAAAGTTCAACTAAGGTGACGTAAAGCACGC | 4.55 | 5.96 | 6.76 | 4.56 | 5.33 | 5.17 | 1.95 | 4.18

Sequence | PBM binding z-score [1] | PBM binding z-score [2] | PBM binding z-score [3] | PBM binding z-score [4] | PBM binding z-score [5] | PBM binding z-score [6] | PBM binding z-score [7] | PBM binding z-score [8]
CCTCGGAGGACAACAGGAGGACAGAGCTGCCAGA | 1.1 | 1.11 | 1.41 | -0.107 | 0.167 | 1.61 | 0.577 | 0.157
TCTTGTAGATCAATAGGAGGTTAAGAAAGATCGA | 0.457 | 0.595 | 0.446 | 1.01 | 0.992 | 0.723 | -0.311 | -0.266
TCGAGTAGGTTAGGGGCACTCAGAATGGCGTCGA | 0.798 | 0.322 | 0.17 | 0.247 | 0.488 | 0.572 | 0.0941 | 0.0717
GCTAGTTGGTCAGTCAAAGGTCACACACCGGTCG | 5.2 | 5.9 | 4.85 | 0.537 | 5.93 | 3.52 | 1.59 | 1.47
ATATGTAGGTTATCGAGTCATTCAGTTTGCGCAT | 0.699 | 0.829 | 0.699 | 0.829 | 0.932 | 0.512 | 0.232 | 0.932
TATACAGGGTCCAAGGCCAGAGTACGAATGTCGA | 1.18 | 0.986 | 1.15 | 1.17 | 0.823 | 0.402 | 0.398 | 2.03
ACTAGCGGGCCAAGTTTGGGTCACTCAAACAAAG | 2.11 | 2.14 | 1.65 | -0.0414 | 1.01 | 2.43 | 0.811 | 0.0653
TCTCGTTGGTCACGGAGGTCACACACGACGGGTA | 4.68 | 4.95 | 4.91 | 0.929 | 4.39 | 3.73 | 2.29 | 2.98
AGAACGAGGGCAATTAGTTGATAGCACGGGTGGC | 1.14 | 1.37 | 1.89 | 2.01 | 0.935 | 0.962 | -0.172 | 1.41
GCTAGCAGGCCATTTGGGTCAGTCAATGACGGGC | 1.42 | 0.49 | 1.01 | -0.27 | 0.218 | 0.812 | -0.371 | -0.151
CCCTACGGGTCACGAGGTTATAGCACGACGAGCG | 4.13 | 6.2 | 5.6 | 1.19 | 7.45 | 3.59 | 1.02 | 1.66
TCTATTAGTTGAATAGGGCAACCGAAACAGCGGA | 0.977 | 0.99 | 0.765 | 0.685 | 0.759 | 0.247 | -0.423 | -0.139
CCAACTGGGGCAGAAAGGTTACCATACCATCCGG | 2.5 | 1.72 | 1.37 | -0.546 | 1.76 | 1.06 | 0.0988 | -0.202
CCTTACGGGTCACAGACAGGTTATAGCATTTGGA | 3.16 | 5.97 | 4.84 | 1.77 | 5.47 | 3.03 | 0.316 | 0.727
ATCGAAAGGTCGTGAGGTGAATATACAGAAAGGC | 3.06 | 4.98 | 3.95 | 1.72 | 5.61 | 3.72 | 1.77 | 1.24
TGAATGAGGTTAAAGATCATGGAACGTGGCGTCG | 0.734 | 2.46 | 1.32 | 0.839 | 4.34 | 2.79 | 0.35 | 0.314
ATTTGTAGGTTAAGGGTCATTCAGGTTGGTTCGC | 3.97 | 5.34 | 4.15 | 2.49 | 6.91 | 3.76 | 2.55 | 5.33
TAGCCTAGGTCAGATCGGGCCAGTAAACGCTATA | 1.72 | 2.66 | 3.21 | -0.396 | 1.32 | 3.89 | -0.219 | -0.568
TCTTGTAGATCAAGCAAGTTAAGAAAGCCTGAGT | -0.703 | -0.21 | -0.386 | 0.582 | -0.066 | 0.341 | -0.759 | -0.186

Sequence | PBM binding z-score [1] | PBM binding z-score [2] | PBM binding z-score [3] | PBM binding z-score [4] | PBM binding z-score [5] | PBM binding z-score [6] | PBM binding z-score [7] | PBM binding z-score [8]
ACAGACAGGTGAGTGCAGGTAACTCAGCTGGACG | -0.104 | 0.091 | 0.426 | 0.222 | 0.412 | 1.69 | -0.612 | 0.269
TCGAGTAGGTTAGTCGAGGCATTCAGCCAACATA | -0.449 | -0.298 | -0.249 | -0.0873 | -0.032 | 0.444 | -0.612 | -0.393
CGTCCAAGGTCAGAGTGGTCAGTGAATGCCGAGT | 3.83 | 4.78 | 5.48 | 2.94 | 3.42 | 3.59 | 1.9 | 2.23
CCTGCAAGGTCATGGTCAGCTAATCTACAGTATG | 4.17 | 6.01 | 6.24 | 3.84 | 6.36 | 4.04 | 2.86 | 2.64
ACTCGGAGGACAAAGCTCAGAGCTACGCCAGTGA | -0.345 | 0.103 | 0.826 | 0.394 | -0.292 | 0.233 | -0.675 | -0.243
CAAACTAGGTCACCGGCAGGTCAAAGTCCGCATG | 5.08 | 7.9 | 7.05 | 2.05 | 6.42 | 4.37 | 3.02 | 2.72
GTACCAAGGTGAACAGGTCGTTGATGAGTAGGCG | 1.76 | 1.95 | 1.02 | -0.221 | 1.67 | 2.22 | 0.534 | 0.0817
CAAACTAGGTCACCGAGGTCAAAGTCCGTGCGTA | 5.47 | 6.99 | 7.18 | 3.46 | 7.09 | 4.93 | 4.37 | 7.68
ATCGAAAGGTCGTGAGGTCAGTATACAGAAAGGC | 4.83 | 6.17 | 5.53 | 2.13 | 6.57 | 4.25 | 3.19 | 3.51
ATCTCTAGGTAAGACTCAGTTCATTGAAGAACGC | 0.892 | 0.375 | 0.586 | 1.31 | 0.538 | 1.58 | 0.923 | 3.67
TGGCAAAGTTCAAAGGTAACGTAAGTATCCACAC | 4.03 | 6.21 | 5.81 | 4.22 | 7.78 | 3.41 | -0.0262 | 4.04
AGAATGAGGTTAAGATCAGGAAAACAGAATACAT | 0.79 | 2 | 1.73 | 0.917 | 2.65 | 2.28 | 0.529 | 0.435
CTCGAAAGGTCGCGCTCAGGTGAGTATACCAAAC | 3.47 | 5.54 | 4.9 | 2.28 | 5.79 | 4.23 | 1.01 | 1.35
ATCTCTAGGTAACCAAGTTCTGTGAATGCCGAAC | 0.202 | 0.225 | 0.194 | -0.0032 | 0.246 | 0.718 | 0.76 | 0.355
TGTCGGAGGACACGAAGGTCAGAGCTTTCCAGAG | 3.4 | 3.38 | 4.14 | -0.488 | 1.8 | 2.92 | 0.651 | 0.981
CCTAGAAGGCCAATCTGGGTCACTCAAGGCTTGA | 2.78 | 1.98 | 2.37 | 0.567 | 1.55 | 4.27 | 0.262 | 0.0868
GCTTGTAGATCAAGCTTAAGAAAGACTAAGCTAA | -1.31 | -0.516 | -0.459 | -0.635 | -0.645 | -0.583 | -1.48 | -0.457
CCTACTGGGCCAAAAAGGTCATAGATGCCGATAA | 4.35 | 4.63 | 4.54 | 0.263 | 5.22 | 3.08 | 0.589 | 2
TAGCCGAGGTCATTGGGCCAGTATAGTACGCATC | 3.98 | 5.93 | 5.86 | 4.42 | 6.61 | 4.01 | 2.77 | 5.01
